Results published in PubChem BioAssay AID1851 (National Center for Advancing Translational Sciences (NCATS), 2009).
Values joined by “and” are separate entries in the source; they are usually repeats but may differ in a detail not shown here. Identical values can stand only once. About 2,600 (16%) of roughly 16,000 compounds were called active. Roughly 20% stayed inconclusive and do not appear here. Calls follow the shape of the dose curve; as a rule, active = well fitted curve in the direction sought with a large enough effect; inconclusive = small, poorly fitted or top-dose-only effect, or effect the other way; inactive = no such curve, though single readings can be large or run the other way. These entries were drawn from the full list. The source holds several records for some structures; these can differ, active in one and inactive in another.

Target: Cytochrome P450 2D6 (Homo sapiens) (UniProt P10635)
Sequence (P10635 whole entry, looked up): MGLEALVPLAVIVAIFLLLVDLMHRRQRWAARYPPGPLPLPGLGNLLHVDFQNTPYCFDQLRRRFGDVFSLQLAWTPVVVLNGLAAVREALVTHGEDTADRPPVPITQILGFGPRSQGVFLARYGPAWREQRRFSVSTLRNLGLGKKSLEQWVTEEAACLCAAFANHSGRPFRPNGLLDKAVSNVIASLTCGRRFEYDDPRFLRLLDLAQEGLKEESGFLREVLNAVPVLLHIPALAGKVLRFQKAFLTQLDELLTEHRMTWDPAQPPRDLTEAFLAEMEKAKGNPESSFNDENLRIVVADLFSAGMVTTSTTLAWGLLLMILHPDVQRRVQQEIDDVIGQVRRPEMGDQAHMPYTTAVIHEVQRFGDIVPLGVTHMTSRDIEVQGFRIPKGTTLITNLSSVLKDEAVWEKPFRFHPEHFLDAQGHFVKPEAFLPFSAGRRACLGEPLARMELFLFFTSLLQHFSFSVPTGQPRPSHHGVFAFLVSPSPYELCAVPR
Experiment: Cytochrome panel assay with activity outcomes
Settings: recombinant CYP, pro-luciferin dealkylation, luminescence, p450-cyp2d6; series mostly up to 57.1 µM
% is scaled to controls: 0 for no effect and ±100 for the full control effect.

Structure (SMILES) | activity, negative = inhibition | AC50
O=C(c1ccco1)N1CCC[C@@]2(CCN(Cc3ccccc3)C2)C1 | – | 2000 nM (active)
Cn1c(SCC(=O)NC2CC2)nnc1-c1cccc(NC(=O)c2ccccc2F)c1 | – | inactive
O=C(c1ccco1)N1CCC2(CCN(Cc3ccccc3)CC2)CC1 | – | 3980 nM (active)
Cc1ccc(S(=O)(=O)NCC2CCC(C(=O)O)CC2)cc1 (centres undefined) | – | inactive
N#C/C(=C\c1ccccc1)c1nc2ncccc2[nH]1 | – | inactive
Cc1ccccc1-c1nccc(NCc2cccnc2)n1 | – | 20000 nM (active)
Cc1ccc(C(=O)NC(=S)NCC(=O)c2ccccc2)cc1 | – | inactive
CS(=O)(=O)N1CCC2(CC1)CN(Cc1nccs1)C2 | – | inactive
NCCOB(c1ccccc1)c1ccccc1 | – | inactive
CC(C)(C)c1nc(SCC(=O)Nc2ccc(N3CCOCC3)cc2)c2ccccc2n1 | – | inactive
FC(F)(F)c1cc(CN2CC3(CCNCC3)C2)cc(C(F)(F)F)c1 | – | inactive
COCCn1c(=O)c(-c2cccc(C#N)c2)nc2cnc(N3CCOCC3)nc21 | – | inactive
Cc1ccc(-n2nc3ccc(NC(=O)c4ccc5c(c4)OCO5)cc3n2)cc1 | – | inactive
COc1ccc(C2C(=O)N(C3CCCCCC3)CC(=O)N2Cc2ccccc2)cc1OC (centres undefined) | – | inactive
CCC(Sc1nc(=O)cc(N)n1CCc1ccccc1)C(=O)Nc1ccccc1C#N (centres undefined) | – | 15800 nM (active)
Cn1c(=O)c2c(nc(Cl)n2Cc2ccc(Cl)c(Cl)c2)n(C)c1=O | – | inactive
O=C1CCc2cc(OCCCCc3nnnn3C3CCCCC3)ccc2N1 | – | inactive
Cc1ccc2[nH]c3c(N4CCc5ccccc5C4)ncnc3c2c1 | – | 708 nM (active)
N#C/C(=C\N1CCNC1=S)C(=O)c1ccc2ccccc2c1 | -0.81% [at 11.4 µM] (inactive) | –
C/C(=N\OC(=O)c1cccc(C)c1)c1sc(-c2ccccc2)nc1C | – | inactive
CCC(Sc1nc2n[nH]c(C)c2c(=N)n1-c1cccc(Cl)c1)C(=O)NCCOC (centres undefined) | – | inactive
N#Cc1ccc(CN2CCCC3(CCN(C(=O)c4cccc(F)c4)CC3)C2)cc1 | – | inactive
COCCCNC(=O)C(=O)N/N=C/c1ccc(OCC(=O)Nc2cccc(Cl)c2C)c(OC)c1 | – | inactive
O=C(Nc1ccc2ccccc2c1)[C@H]1C[C@@H]1[C@H](NP(=O)(c1ccccc1)c1ccccc1)c1ccccc1 | – | inactive
Nc1nc(=S)[nH]c2c1C1(CCCC1)Cc1ccccc1-2 | – | inactive

Structure (SMILES) | activity, negative = inhibition | AC50
CC(=O)N1CCC2(CC1)CN(c1ccccn1)C2 | – | inactive
CC(C)CO/N=C1/C[C@@H](O)[C@@H](O)[C@@H]2[C@@H]3C(=O)N(C[C@@H]4CCCO4)C(=O)[C@H]3CC[C@H]12 | -1.45% [at 11.4 µM] (inactive) | –
COc1ccc(Cc2nnc(NC(=O)CSc3ccc(C)cc3)s2)cc1OC | – | inactive
O=C(O)[C@@H]1CCCN1 | -2.04% [at 11.4 µM] (inactive) | –
COCCNc1ncnc2ccc(-c3ccoc3)cc12 | – | inactive
C[C@@H](CCC(=O)O)C(=O)O | 1.74% [at 11.4 µM] (inactive) | –
Oc1ccc([C@@H]2CNCCc3c2cc(O)c(O)c3Cl)cc1 | – | inactive and 3.16 µM (active)
COc1cc(C(=O)N2CCC(NC(=O)C(Cc3ccc(C(C)C)cc3)NC(C)=O)CC2)cc(OC)c1OC (centres undefined) | – | inactive
O=C(COc1ccc(/C=N/NC(=O)c2ccccc2)cc1)Nc1ccc([N+](=O)[O-])cc1 | – | inactive
CN(C)C[C@H]1CCC[C@@H](CN(C)C)C1=O | -1.21% [at 11.4 µM] (inactive) | –
COc1ccccc1CN1CC[C@@]2(CCCN(C(=O)c3ccco3)C2)C1 | – | 501 nM (active)
c1ccc(CNc2ccnc(-c3cccnc3)n2)cc1 | – | 1260 nM (active)
N[C@@H](Cc1[nH]nc2ccccc12)C(=O)O | 3.39% [at 11.4 µM] (inactive) | –
CCCCCCCCCCCCCCC/C=C\[C@H](O)[C@@H](NC(=O)CCCCCCCCCCCCC)OC (tested in a mixture with another compound) | – | inactive
Cc1ccc(OCCNC(=O)c2cncc(Br)c2)cc1C | – | inactive
Cn1c(C(N)=O)cnc1Sc1ncc(C(F)(F)F)cc1Cl | – | inactive
CCCCn1c(SCC(=O)Nc2nccs2)nc2ccccc2c1=O | – | inactive
O=C(Nc1cnn(Cc2ccc(Cl)cc2)c1)c1ccc([N+](=O)[O-])cc1 | – | inactive
CCCCCSc1nncc(=O)[nH]1 | – | inactive
Cc1ccc(C)c(C(=O)CN2C3=NCCCN3c3ccccc32)c1 | – | 10 nM (active)
O[C@H](C[C@@H]1CCCCN1)c1ccc2c(c1)oc1ccccc12 | – | 100 nM (active)
c1ccc(CSc2nnc3c4ccccc4c4ccccc4c3n2)cc1 | -1.49% [at 11.4 µM] (inactive) | –
CCOC(=O)c1ccc2nc(C)c(CCC(C)=O)c(Cl)c2c1 | – | inactive
COc1ccc(/C=C(/C#N)C(=O)NC2CCCCC2)cc1Br | – | inactive
CC1(C)C(=O)N(CCN2CCC(C(=O)c3ccc(F)cc3)CC2)c2ccccc21 | – | 1260 nM (active)

Structure (SMILES) | activity, negative = inhibition | AC50
O=C(Nc1cccc(-c2nc3ncccc3o2)c1)c1sc2ccccc2c1Cl | – | inactive
COc1cc2cc3c4cc(OC)c(OC)cc4cc[n+]3c(C)c2cc1OC | – | inactive
COCCOC(=O)C1=C(C)NC(=O)N(C(C)=O)C1c1ccc(Cl)cc1 (centres undefined) | – | inactive
O=c1cc(N2CCN(c3cccc(Cl)c3)CC2)[nH]c(=O)n1C1CCCCC1 | – | inactive
C[C@@H]1OC2C3=C(C(=O)[C@H]4O[C@@H]4[C@H]3O)[C@@H]1[C@H]1[C@H](C)OC=C3[C@H](O)[C@H]4O[C@H]4/C(=N\OCc4ccccc4)[C@@]321 | 3.22% [at 11.4 µM] (inactive) | –
Cn1c(=O)n(-c2cccc(Cl)c2)c(=O)c2c3c(sc21)COC(C)(C)C3 | – | inactive
C#CCCCO/N=C1/C[C@@H](O)[C@@H](O)[C@@H]2[C@H]3C(=O)N(c4ccc(F)cc4F)C(=O)[C@@H]3CC[C@@H]12 | 8.28% [at 11.4 µM] (inactive) | –
Cc1ccc(C)c(-c2cc(C(=O)Nc3nccs3)c3ccccc3n2)c1 | – | inactive
COCCn1c(=O)c(-c2cc(F)cc(F)c2)nc2cnc(N3CCN(C)CC3)nc21 | – | inactive
O=C(c1cccc(F)c1)N1CCC[C@@]2(CCN(c3ccccc3)C2)C1 | – | inactive
S=c1c2[nH]cnc2ncn1CCSc1ncnc2nc[nH]c12 | 8.54% [at 11.4 µM] (inactive) | –
CC(C/C=N/NC(=O)COc1cc(Cl)ccc1Cl)c1ccccc1 (centres undefined) | – | 631 nM (active)
Nc1nc(SCc2ccccc2)c2ncn(Cc3ccccc3)c2n1 | 9.39% [at 11.4 µM] (inactive) | –
C=CC[C@@H]1C=C[C@H](ON=C(C)C)[C@H](CO)O1 | 9.56% [at 11.4 µM] (inactive) | –
S=c1[nH]c2cc(Cl)ccc2s1 | – | inactive
CO[C@H]1COC(=O)[C@@H](CCSC)NC(=O)C/C=C\[C@@H](C)[C@H](OC)COC(=O)[C@@H](OCc2ccccc2)/C=C\[C@@H]1C | -4.06% [at 11.4 µM] (inactive) | –
O=C(N[C@@H](c1ccccc1)[C@@H]1C[C@H]1C(=O)O)OCc1ccccc1 | – | inactive
CCOC(=O)c1cc(-c2ccccc2)sc1NC(=S)Nc1cc(C)ccn1 | – | inactive
CCOc1ccc(NC(=O)c2nnn(CC(=O)Nc3ccccc3OC)c2N)cc1 | – | inactive
COc1ccc2[nH]c(=O)c(NC(N)=S)nc2c1 | – | inactive
Cc1cc2nc3[nH]c4c(Cl)cc(Cl)cc4c3nc2cc1C | 4.24% [at 11.4 µM] (inactive) | –
O=C(O)C[C@H]1OCC=C2C[N@@+]3([O-])CC[C@]45c6ccccc6N[C@@H]4[C@@H]1[C@H]2C[C@H]53 | 9.02% [at 11.4 µM] (inactive) | –
CC1(C)Cc2c(C#N)c(SCc3ccccc3)nc(N3CCOCC3)c2CO1 | – | inactive
CC(C)(C)N(NC(=O)Nc1ccccc1)C(=O)c1ccccc1Cl | – | inactive
O=c1[nH]c(=O)n([C@@H]2C[C@H](O)[C@H](CO)O2)cc1C(F)(F)F | – | inactive

Structure (SMILES) | activity, negative = inhibition | AC50
O=C(Nc1ccc2nc(SCc3ccc(Cl)cc3)sc2c1)c1ccccc1C(=O)N1CCOCC1 | – | inactive
CC(CC(=O)O)(CC(=O)O)c1ccccc1 | 11.2% [at 11.4 µM] (inactive) | –
CCOC(=O)c1ccccc1NC(=O)CSc1cccc[n+]1[O-] | – | inactive
CN1[C@@H]2CC[C@H]1CC(OC(c1ccccc1)c1ccccc1)C2 (some centres undefined) | – | 2 µM (active) and 1.26 µM (active)
CC(C)CN(C)c1nc(N)c(C(=O)N=C(N)N)nc1Cl | – | 39800 nM (active)
O=c1cc(CO)oc(CN2CCCC2)c1O | – | inactive
COC(=O)N[C@H](c1ccccc1)[C@@]1(C)C[C@@H]1[C@@H](C)C(=O)Nc1ccc2ccccc2c1 | – | 31.6 nM (active)
NC(=O)Cn1c(=O)n(Cc2ccco2)c(=O)c2c3c(sc21)CCCCC3 | – | inactive
C=CCOC(=O)C1=C(C)NC(SCC(=O)OCC)=C(C#N)C1c1ccc(C)cc1 (centres undefined) | – | 14100 nM (active)
CCC1(c2ccccc2)C(=O)NCNC1=O | – | inactive
CC1(C)CC(=O)C(CCCN2C(=O)c3ccccc3C2=O)C(=O)C1 | – | inactive
Cc1cc(C(=O)N[C@H](c2ccccc2)[C@@]2(C)C[C@@H]2[C@@H](C)C(=O)Nc2ccc3ccccc3c2)n(C)n1 | – | 39.8 nM (active)
OC[C@@H]1O[C@@H](n2cnc3c(NC4CCCC4)ncnc32)[C@@H](O)[C@H]1O | – | inactive
Cc1cccc(N2CCN(CC(=O)Nc3ccc(-n4cnnn4)cc3)CC2)c1C | – | inactive
COc1ccc(NC(=O)C23CC4CC(C2)CC(n2cnc(Br)n2)(C4)C3)c(C)c1 | – | inactive
O=C1C=CC(=Nc2cccc3c(N=C4C=CC(=O)O4)cccc23)O1 | 3.55% [at 11.4 µM] (inactive) | –
CC(C)CN(Cc1c(O)ccc2c3c(c(=O)oc12)CCC3)CC(C)C | – | 224 nM (active)
COCCn1c(=O)c(-c2cccs2)nc2cnc(Oc3ccccc3)nc21 | – | inactive
CC(=O)Oc1cc(C(F)(F)F)ccc1C(=O)O | 2.6% [at 25.6 µM] (inactive) | –
CNC(=O)Oc1ccc2c(c1)[C@@]1(C)CCN(C)[C@@H]1N2C | – | 1.26 µM (active) and 631 nM (active)
Cc1noc(NS(=O)(=O)c2ccc(N)cc2)c1C | – | inactive
COC(=O)c1sccc1NC(=O)c1cc(-c2ccc(C)cc2)nc2ccccc12 | – | inactive
COc1ccccc1CN1CCCC2(CCN(C(=O)c3ccco3)CC2)C1 | – | 2510 nM (active)
O=c1c(-c2ccc(F)cc2)nc2cncnc2n1C1CC1 | – | inactive
